This is an account of results in PubChem BioAssay (EPA / NIEHS).

Inconclusive results are not listed. Activity calls are given as the source filed them. How the source made its calls: active means hit-call score of the fitted dose curve at least 0.9, where 1 is the maximum; inconclusive means response in the unintended direction; inactive means score below 0.9.

In assay [1] the target is rat CYP1A2, Cyp1a2 (gene 24297) (UniProt P04799). The assay is described as follows: NVS_ADME_rCYP1A2: NovaScreen (NVS) CYP450-related Enzyme Activity (ADME) Assay for rat CYP1A2 (AID 2283115). Summed up:
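Cell-free recombinant rat enzyme with fluorogenic substrate, read by fluorescence intensity 1 hour after dosing. Loss of signal versus acetonitrile negative control; primary screen at 10 uM in duplicate, actives followed in concentration series.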

For assay [2], the target named is rat Acetylcholinesterase (AChE), Ache (gene 83817) (UniProt P37136). The assay is described as follows: NVS_ENZ_rAChE: NovaScreen (NVS) Enzymatic Assay for rat Acetylcholinesterase (AChE) (AID 2283233). Summed up: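 Rat brain membrane acetylcholinesterase activity measured colorimetrically 0.33 h after compound addition, loss of signal relative to DMSO. Primary screen in duplicate at 25 uM; actives re-run as concentration-response with 50 uM top concentration.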
Chain of rat Acetylcholinesterase (AChE), Ache (gene 83817) (P37136 whole entry, looked up): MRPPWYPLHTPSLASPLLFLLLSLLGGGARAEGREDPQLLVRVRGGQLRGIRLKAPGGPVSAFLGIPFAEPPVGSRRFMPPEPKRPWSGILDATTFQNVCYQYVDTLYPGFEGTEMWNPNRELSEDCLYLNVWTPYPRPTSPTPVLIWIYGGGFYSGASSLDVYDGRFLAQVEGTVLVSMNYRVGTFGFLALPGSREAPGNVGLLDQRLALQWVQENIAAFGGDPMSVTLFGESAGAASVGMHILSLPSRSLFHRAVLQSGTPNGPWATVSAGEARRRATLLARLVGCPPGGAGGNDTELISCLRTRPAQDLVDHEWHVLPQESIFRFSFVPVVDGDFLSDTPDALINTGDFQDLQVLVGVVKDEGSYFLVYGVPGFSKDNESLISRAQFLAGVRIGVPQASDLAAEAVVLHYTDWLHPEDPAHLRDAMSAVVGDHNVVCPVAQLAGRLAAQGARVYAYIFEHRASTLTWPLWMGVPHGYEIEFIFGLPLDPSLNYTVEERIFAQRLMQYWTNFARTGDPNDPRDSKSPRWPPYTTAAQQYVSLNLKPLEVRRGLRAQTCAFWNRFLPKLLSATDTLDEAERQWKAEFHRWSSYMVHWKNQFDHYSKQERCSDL

For assay [3], the target named is human CYP4F12, CYP4F12 (gene 66002) (UniProt Q9HCS2). Nature of the assay: NVS_ADME_hCYP4F12: NovaScreen (NVS) CYP450-related Enzyme Activity (ADME) Assay for human CYP4F12 (AID 2283111). Summed up: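 Cell-free fluorescence assay of recombinant human CYP4F12 activity on a specific substrate, read 0.5 h after dosing. Primary screen in duplicate at 10 uM, then concentration series for actives; loss of signal fitted against acetonitrile negative control.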
Chain of human CYP4F12, CYP4F12 (gene 66002) (Q9HCS2 whole entry, looked up): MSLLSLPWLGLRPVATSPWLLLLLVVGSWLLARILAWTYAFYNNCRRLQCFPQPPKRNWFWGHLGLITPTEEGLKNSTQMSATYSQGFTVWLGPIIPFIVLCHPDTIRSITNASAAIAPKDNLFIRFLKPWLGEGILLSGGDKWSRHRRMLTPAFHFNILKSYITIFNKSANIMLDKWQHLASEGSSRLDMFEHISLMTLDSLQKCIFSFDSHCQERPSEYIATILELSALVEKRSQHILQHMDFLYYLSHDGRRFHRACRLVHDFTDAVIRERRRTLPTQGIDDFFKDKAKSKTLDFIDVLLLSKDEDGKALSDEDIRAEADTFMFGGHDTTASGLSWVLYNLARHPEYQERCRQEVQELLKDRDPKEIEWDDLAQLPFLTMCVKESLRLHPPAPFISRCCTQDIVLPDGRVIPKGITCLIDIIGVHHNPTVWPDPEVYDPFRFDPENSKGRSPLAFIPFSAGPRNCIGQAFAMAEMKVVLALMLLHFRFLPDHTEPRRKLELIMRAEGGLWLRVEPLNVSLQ

Assay [4] concerns the target human Epidermal Growth Factor Receptor (EGFR), EGFR (gene 1956) (UniProt P00533). Nature of the assay: NVS_ENZ_hEGFR: NovaScreen (NVS) Enzymatic Assay for human Epidermal Growth Factor Receptor (EGFR) (AID 2283151). Summed up: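 Cell-free kinase assay, fluorescence plus electrophoretic mobility shift separating substrate and product, read 1 hour after dosing; loss of signal vs DMSO. Duplicate screen at 25 uM, then concentration-response to 50 uM.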

For assay [5], the target named is human Fibroblast Growth Factor Receptor 1 (FGFR1), FGFR1 (gene 2260) (UniProt P11362). The assay is described as follows: NVS_ENZ_hFGFR1: NovaScreen (NVS) Enzymatic Assay for human Fibroblast Growth Factor Receptor 1 (FGFR1) (AID 2283159). Summed up: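 Cell-free recombinant kinase with fluorescent substrate, product separated by electrophoretic mobility shift; read 1 hour after dosing, loss of signal relative to DMSO. Initial screen in duplicate at 25 uM, actives followed in concentration series.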
Chain of human Fibroblast Growth Factor Receptor 1 (FGFR1), FGFR1 (gene 2260) (P11362 whole entry, looked up): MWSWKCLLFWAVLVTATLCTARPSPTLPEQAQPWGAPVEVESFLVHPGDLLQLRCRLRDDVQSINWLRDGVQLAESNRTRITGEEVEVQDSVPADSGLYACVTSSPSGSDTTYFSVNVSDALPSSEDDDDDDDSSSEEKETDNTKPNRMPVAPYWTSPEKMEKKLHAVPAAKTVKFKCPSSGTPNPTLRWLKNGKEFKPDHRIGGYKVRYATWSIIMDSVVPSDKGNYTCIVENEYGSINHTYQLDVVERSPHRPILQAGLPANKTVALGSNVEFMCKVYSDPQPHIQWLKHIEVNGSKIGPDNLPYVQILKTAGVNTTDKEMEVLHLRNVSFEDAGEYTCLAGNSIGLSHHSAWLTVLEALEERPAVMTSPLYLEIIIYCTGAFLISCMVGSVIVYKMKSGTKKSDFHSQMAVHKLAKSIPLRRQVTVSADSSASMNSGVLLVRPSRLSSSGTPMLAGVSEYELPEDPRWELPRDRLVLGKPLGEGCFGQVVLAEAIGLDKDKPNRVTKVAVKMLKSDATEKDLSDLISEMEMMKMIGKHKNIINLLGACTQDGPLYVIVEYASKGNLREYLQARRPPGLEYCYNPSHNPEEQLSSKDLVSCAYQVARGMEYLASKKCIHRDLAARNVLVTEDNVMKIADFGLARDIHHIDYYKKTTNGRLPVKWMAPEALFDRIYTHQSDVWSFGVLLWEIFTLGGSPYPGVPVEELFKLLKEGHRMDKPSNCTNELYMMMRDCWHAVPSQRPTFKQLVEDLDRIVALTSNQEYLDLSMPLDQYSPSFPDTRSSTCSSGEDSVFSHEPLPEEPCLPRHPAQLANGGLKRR

In assay [6] the target is human Protein Tyrosine Phosphatase Non-receptor Type 2 (PTPN2), PTPN2 (gene 5771) (UniProt P17706). Nature of the assay: NVS_ENZ_hPTPN2: NovaScreen (NVS) Enzymatic Assay for human Protein Tyrosine Phosphatase Non-receptor Type 2 (PTPN2) (AID 2283207). Summed up:
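Cell-free recombinant enzyme with fluorescent substrate, product separated by electrophoretic mobility shift; read 1 h after dosing. Primary screen single concentration (25 uM) in duplicate; actives followed in concentration series; loss of signal versus DMSO.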

Assay [7] addresses human Raf-1 Proto-Oncogene, serine/threonine Kinase (RAF1), RAF1 (gene 5894) (UniProt P04049). Nature of the assay: NVS_ENZ_hRAF1: NovaScreen (NVS) Enzymatic Assay for human Raf-1 Proto-Oncogene, serine/threonine Kinase (RAF1) (AID 2283216). Summed up: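 Cell-free recombinant kinase with specific fluorescent substrate, product separated by electrophoretic mobility shift; read 1 h after dosing. Primary screen at 25 uM in duplicate; hits then run in concentration-response up to 50 uM, fitted as loss of signal versus DMSO.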

The nature of assay [8]: ATG_M_32_XSP2: Attagene TRANS-FACTORIAL Multi-Species (XSP2) HepG2 Assay for M19 Transcription Factor (Internal Marker) (AID 2283826). Summed up:
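Total RNA is taken from compound-treated HepG2 cells after 24 h and reverse-transcribed; reporter cDNA is PCR-amplified, end-labelled with 6-FAM, digested with HpaI for 2h at 37 C and sized by capillary electrophoresis. Activity is fitted in the positive direction against DMSO.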

Assay [9] concerns the target human Acetylcholinesterase (AChE), ACHE (gene 43) (UniProt P22303). The assay is described as follows: NVS_ENZ_hAChE: NovaScreen (NVS) Enzymatic Assay for human Acetylcholinesterase (AChE) (AID 2283129). Summed up:
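Cell-free colorimetric enzyme-activity assay; compounds read 0.33 hour after dosing, loss of signal vs DMSO baseline. Primary screen in duplicate at 25 uM single concentration, with active compounds retested in concentration series.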

The next assay addresses Caspase-1 (Homo sapiens) (UniProt P29466). The assay is described as follows: NVS_ENZ_hCASP1: NovaScreen (NVS) Enzymatic Assay for human Caspase 1 (CASP1) (AID 2283132). Summed up:
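Cell-free enzymatic assay with E. coli-expressed recombinant protein; fluorescence intensity read 1 hour after dosing. Single-concentration duplicate screen at 25 uM, then concentration-response up to 50 uM; activity fitted relative to DMSO, loss of signal meaning inhibition.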

Assay [10] deals with human Caspase 2 (CASP2), CASP2 (gene 835) (UniProt P42575). The assay is described as follows: NVS_ENZ_hCASP2: NovaScreen (NVS) Enzymatic Assay for human Caspase 2 (CASP2) (AID 2283135). Summed up:
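E. coli-expressed enzyme in a cell-free protease assay, fluorescence read 1 h after dosing. Compounds at 25 uM in duplicate, with concentration-response up to 50 uM for hits; loss of signal against DMSO baseline.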

Another assay relates to rat CYP2B1, gene 24300. The assay is described as follows: NVS_ADME_rCYP2B1: NovaScreen (NVS) CYP450-related Enzyme Activity (ADME) Assay for rat CYP2B1 (AID 2283117). Summed up:
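Recombinant rat CYP2B1 with fluorogenic substrate, read at 0.75 h. Primary screen in duplicate at 10 uM; compounds meeting threshold (e.g., 30% inhibition) re-run in concentration-response up to 20 uM. Fitted against acetonitrile control.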

For assay [11], the target named is human AMP-activated Protein Kinase, alpha 1 (AMPKa1), PRKAA1 (gene 5562) (UniProt Q13131). The assay is described as follows: NVS_ENZ_hAMPKa1: NovaScreen (NVS) Enzymatic Assay for human AMP-activated Protein Kinase, alpha 1 (AMPKa1) (AID 2283130). Summed up:
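Recombinant human AMPKα1 activity was measured cell-free by fluorescent substrate conversion with electrophoretic mobility-shift separation, 1 h after dosing. Duplicate single-point screening was at 25 uM; actives (≥30% inhibition) were retested in concentration-response up to 50 uM.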

The target in assay [12] is human Aurora Kinase A - serine/threonine-protein Kinase 6 (AurA), AURKA (gene 6790) (UniProt O14965). The assay is described as follows: NVS_ENZ_hAurA: NovaScreen (NVS) Enzymatic Assay for human Aurora Kinase A - serine/threonine-protein Kinase 6 (AurA) (AID 2283142). Summed up: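 Cell-free enzymatic assay with human Aurora A, 1 hour after dosing. Fluorescent substrate turnover detected after electrophoretic mobility shift separation of substrate and product. Screened at 25 uM, actives retested in concentration-response up to 50 uM.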
Chain of human Aurora Kinase A - serine/threonine-protein Kinase 6 (AurA), AURKA (gene 6790) (O14965 whole entry, looked up): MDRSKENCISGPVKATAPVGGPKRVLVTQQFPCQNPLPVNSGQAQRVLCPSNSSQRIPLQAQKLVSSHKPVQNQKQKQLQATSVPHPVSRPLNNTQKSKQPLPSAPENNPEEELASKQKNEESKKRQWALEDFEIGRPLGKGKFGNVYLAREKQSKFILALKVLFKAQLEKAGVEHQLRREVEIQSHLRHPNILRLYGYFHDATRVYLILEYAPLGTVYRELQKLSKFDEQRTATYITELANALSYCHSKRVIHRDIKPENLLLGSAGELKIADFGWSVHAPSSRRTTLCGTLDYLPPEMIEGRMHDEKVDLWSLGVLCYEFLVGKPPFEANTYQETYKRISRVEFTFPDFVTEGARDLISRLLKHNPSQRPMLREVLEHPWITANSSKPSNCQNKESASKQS

Assay [13] deals with human Tyrosine Protein Kinase Receptor Tie-2 (Tie2), TEK (gene 7010) (UniProt Q02763). Nature of the assay: NVS_ENZ_hTie2: NovaScreen (NVS) Enzymatic Assay for human Tyrosine Protein Kinase Receptor Tie-2 (Tie2) (AID 2283225). Summed up:
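Recombinant human Tie2 kinase activity was read cell-free by fluorescence with electrophoretic mobility shift, 1 hour after dosing. The screen used 25 uM in duplicate, then concentration-response up to 50 uM. Signal loss was scored against DMSO.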

Assay [14] has as its system rat Monoamine Oxidase, MAO-A, Central (MAOAC), gene 29253. The assay is described as follows: NVS_ENZ_rMAOAC: NovaScreen (NVS) Enzymatic Assay for rat Monoamine Oxidase, MAO-A, Central (MAOAC) (AID 2283243).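 Further: potency refers to inhibition seen as signal drop below DMSO baseline.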 Summed up: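 Rat brain tissue extract used as enzyme source in a cell-free radiometric assay, read by scintillation counting 1.5 hours after dosing. Loss of signal relative to DMSO baseline scored; primary screen at 25 uM in duplicate, actives followed up in concentration series.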

Assay [15] concerns the target rat CYP2C12, Cyp2c12 (gene 25011) (UniProt P11510). Nature of the assay: NVS_ADME_rCYP2C12: NovaScreen (NVS) CYP450-related Enzyme Activity (ADME) Assay for rat CYP2C12 (AID 2283119). Summed up: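 Cell-free recombinant rat CYP2C12 activity read by fluorescence 0.5 h after dosing; loss of signal versus acetonitrile control. Primary screen in duplicate at 10 uM; actives then run in concentration-response format.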

The target in assay [16] is rat Gamma-Aminobutyric Acid Type A Receptor BDZ, alpha 6 site (GABARa6), Gabra6 (gene 29708) (UniProt P30191). Nature of the assay: NVS_LGIC_rGABARa6: NovaScreen (NVS) Ligand-Gated Ion Channel Assay for rat Gamma-Aminobutyric Acid Type A Receptor BDZ, alpha 6 site (GABARa6) (AID 2283339). Summed up:
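Rat cerebellar membranes; radioligand binding, filtration and scintillation counting, read 1 h after dosing. Single-concentration duplicate screen at 25 uM, then concentration-response up to 50 uM for actives; loss of signal fitted versus DMSO baseline.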

Assay [17] has as its target human Neonicotinoid receptor (NNR), CHRNA2 (gene 1135) (UniProt Q15822). The assay is described as follows: NVS_LGIC_hNNR_NBungSens: NovaScreen (NVS) Ligand-Gated Ion Channel Assay for human Neonicotinoid receptor (NNR) (AID 2283313). Summed up:
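Radioligand displacement on human neuroblastoma membranes, 2 h, filter-based scintillation counting. Primary screen in duplicate at 25 uM; chemicals passing threshold (e.g. 30% inhibition) run singleton concentration-response to 50 uM; loss of binding fitted versus DMSO.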

Chain of rat CYP1A2, Cyp1a2 (gene 24297) (P04799 whole entry, looked up): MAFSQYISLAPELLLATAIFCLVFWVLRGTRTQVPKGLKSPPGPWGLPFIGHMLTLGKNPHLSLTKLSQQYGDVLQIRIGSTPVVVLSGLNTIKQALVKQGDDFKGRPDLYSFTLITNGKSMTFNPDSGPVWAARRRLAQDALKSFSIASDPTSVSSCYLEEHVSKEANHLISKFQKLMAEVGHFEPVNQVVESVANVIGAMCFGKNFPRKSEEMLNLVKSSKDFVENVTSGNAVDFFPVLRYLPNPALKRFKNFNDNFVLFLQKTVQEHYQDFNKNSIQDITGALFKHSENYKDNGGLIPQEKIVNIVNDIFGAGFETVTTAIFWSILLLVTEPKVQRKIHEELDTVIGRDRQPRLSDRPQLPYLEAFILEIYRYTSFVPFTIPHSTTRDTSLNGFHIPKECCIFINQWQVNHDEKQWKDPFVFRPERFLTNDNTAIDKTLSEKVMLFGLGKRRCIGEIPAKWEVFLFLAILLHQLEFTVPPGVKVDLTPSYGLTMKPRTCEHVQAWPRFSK
Chain of human Acetylcholinesterase (AChE), ACHE (gene 43) (P22303 whole entry, looked up): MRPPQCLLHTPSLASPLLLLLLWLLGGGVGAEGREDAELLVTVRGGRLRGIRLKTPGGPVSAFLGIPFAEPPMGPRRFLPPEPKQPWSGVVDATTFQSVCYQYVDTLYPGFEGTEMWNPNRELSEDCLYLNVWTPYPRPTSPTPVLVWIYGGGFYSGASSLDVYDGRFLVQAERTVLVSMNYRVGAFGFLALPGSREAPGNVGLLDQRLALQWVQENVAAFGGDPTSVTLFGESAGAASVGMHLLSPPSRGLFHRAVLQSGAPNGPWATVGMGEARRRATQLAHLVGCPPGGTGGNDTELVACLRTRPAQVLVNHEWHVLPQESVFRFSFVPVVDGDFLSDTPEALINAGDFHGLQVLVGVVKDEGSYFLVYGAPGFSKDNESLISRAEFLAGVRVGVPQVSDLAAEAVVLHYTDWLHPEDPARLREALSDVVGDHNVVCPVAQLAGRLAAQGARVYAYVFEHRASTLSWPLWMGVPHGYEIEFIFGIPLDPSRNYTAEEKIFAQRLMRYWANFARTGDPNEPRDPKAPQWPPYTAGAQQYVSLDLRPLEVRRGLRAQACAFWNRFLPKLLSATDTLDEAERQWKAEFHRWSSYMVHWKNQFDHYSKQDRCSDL
Chain of human AMP-activated Protein Kinase, alpha 1 (AMPKa1), PRKAA1 (gene 5562) (Q13131 whole entry, looked up): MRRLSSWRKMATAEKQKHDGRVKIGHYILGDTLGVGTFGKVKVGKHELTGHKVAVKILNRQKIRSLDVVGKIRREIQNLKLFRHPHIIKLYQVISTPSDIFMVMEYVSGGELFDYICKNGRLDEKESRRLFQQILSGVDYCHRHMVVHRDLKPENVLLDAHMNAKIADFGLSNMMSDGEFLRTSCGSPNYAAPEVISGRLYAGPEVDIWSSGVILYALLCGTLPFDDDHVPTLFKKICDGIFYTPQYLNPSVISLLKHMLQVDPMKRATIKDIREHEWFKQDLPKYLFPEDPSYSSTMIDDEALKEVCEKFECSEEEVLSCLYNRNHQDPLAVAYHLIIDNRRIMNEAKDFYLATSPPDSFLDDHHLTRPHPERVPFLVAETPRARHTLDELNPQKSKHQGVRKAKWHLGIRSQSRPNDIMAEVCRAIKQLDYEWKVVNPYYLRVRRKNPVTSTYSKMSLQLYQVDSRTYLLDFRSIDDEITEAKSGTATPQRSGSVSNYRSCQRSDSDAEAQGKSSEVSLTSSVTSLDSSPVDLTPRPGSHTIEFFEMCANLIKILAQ
Chain of rat Gamma-Aminobutyric Acid Type A Receptor BDZ, alpha 6 site (GABARa6), Gabra6 (gene 29708) (P30191 whole entry, looked up): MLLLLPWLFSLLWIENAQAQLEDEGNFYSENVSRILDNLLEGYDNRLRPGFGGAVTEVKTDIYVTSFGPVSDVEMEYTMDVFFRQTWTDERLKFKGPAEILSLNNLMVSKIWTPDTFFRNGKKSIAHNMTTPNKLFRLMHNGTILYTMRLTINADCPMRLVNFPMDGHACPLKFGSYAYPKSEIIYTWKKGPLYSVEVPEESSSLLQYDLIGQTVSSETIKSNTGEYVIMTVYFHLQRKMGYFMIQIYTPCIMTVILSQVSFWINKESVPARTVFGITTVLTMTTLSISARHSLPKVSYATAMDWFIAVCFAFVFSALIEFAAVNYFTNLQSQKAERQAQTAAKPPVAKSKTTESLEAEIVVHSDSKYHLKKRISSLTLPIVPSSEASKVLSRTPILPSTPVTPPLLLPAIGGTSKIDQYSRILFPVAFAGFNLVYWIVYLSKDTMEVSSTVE
Chain of Caspase-1 (Homo sapiens) (P29466 whole entry, looked up): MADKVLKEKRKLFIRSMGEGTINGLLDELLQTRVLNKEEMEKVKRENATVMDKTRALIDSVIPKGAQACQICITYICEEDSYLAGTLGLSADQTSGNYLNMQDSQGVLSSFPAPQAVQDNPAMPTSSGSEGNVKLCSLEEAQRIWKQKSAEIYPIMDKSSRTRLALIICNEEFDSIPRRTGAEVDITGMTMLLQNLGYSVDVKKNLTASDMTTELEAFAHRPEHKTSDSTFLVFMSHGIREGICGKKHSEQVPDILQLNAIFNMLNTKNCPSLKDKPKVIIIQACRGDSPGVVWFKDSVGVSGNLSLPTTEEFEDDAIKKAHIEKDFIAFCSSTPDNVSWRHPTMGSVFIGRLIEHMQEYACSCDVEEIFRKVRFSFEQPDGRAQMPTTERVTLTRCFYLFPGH

As to `O=C1OC2(c3cc(Br)c(O)c(Br)c3Oc3c2cc(Br)c(O)c3Br)c2c(Cl)c(Cl)c(Cl)c(Cl)c21`, the result in assay [1] was inactive. Further, the AC50 in assay [2] was 2.75 µM (active).

For `CC(C)CCCCCCc1ccc(O)cc1`, the result in [3], in assay [4], in assay [5], in assay [6], in assay [7] and in assay [8] was inactive. `O=C1c2c(O)cccc2Cc2cccc(O)c21`: the AC50 in assay [9] is 0.484 µM (active); with Caspase-1 (Homo sapiens), 5.01 µM (active); in [10], 1.03 µM (active). For `O=C1OC(c2ccc(O)cc2)(c2ccc(O)cc2)c2ccccc21`, the call in assay [9] was inactive. For `CC(C)CCCCCCCOC(=O)CCCCC(=O)OCCCCCCCC(C)C`, the AC50 in assay [9] is 7.43 µM (active). Take `O=C1NC(=O)C(c2ccccc2)(c2ccccc2)N1`: the call in assay [3] was inactive. As for `CCCCCOC(C)=O`, the compound was classed as inactive in assay [9].

Consider `CCCCCCC(C)OC(=O)CCCCC(=O)OC(C)CCCCCC` (stereo not drawn), for which the result in assay [1] was inactive.

With `CC(C)NCC(O)c1ccc(O)c(O)c1` (stereo not drawn), in assay [3], the AC50 was 2.13 µM (active). Moreover, the compound was classed as inactive in [5].

Turning to `CCCCC(CC)COP(=O)(OCC(CC)CCCC)OCC(CC)CCCC` (stereo not drawn), in [9], the half-maximal activity concentration (AC50) was 32.7 µM (active). For `CCCCC(CC)COC(=O)CCCCCCCC(=O)OCC(CC)CCCC` (stereo not drawn), in assay [9], the compound was called inactive. For the compound `O=C=NCCCCCCN=C=O`, the AC50 in [3] was 0.884 µM (active).

On to `NC(=S)NNC(N)=S`, for which the compound was classed as inactive in assay [1]. Turning to `c1ccc2c(c1)-c1cccc3c1c-2cc1ccccc13`, in assay [9], the result was inactive.

Regarding `O=C1c2ccccc2C(=O)c2c(O)ccc(O)c21`, the compound was called inactive in [1].

As for `CCCCC(CC)COC(=O)c1ccc(C(=O)OCC(CC)CCCC)cc1` (stereo not drawn), the compound was classed as inactive in assay [9]. Turning to `BrC1CCC(Br)C(Br)CCC(Br)C(Br)CCC1Br` (stereo not drawn), in the assay on rat CYP2B1, gene 24300, the result was inactive. In the case of `CN(C)C(=O)NC1(c2ccccc2)CCN(CC[C@@]2(c3ccc(F)c(F)c3)CN(C(=O)c3ccccc3)CCO2)CC1`, the compound was classed as inactive in [3], in assay [11], in assay [12], in assay [5] and in [13].

With `CCN(CC)c1ccc2c(C)cc(=O)oc2c1`, the AC50 in [1] was 8.15 µM (active); in assay [14], 8.36 µM (active). As to `COC(=O)c1ccccc1S(=O)(=O)NC(=O)Nc1nc(OC(F)F)cc(OC(F)F)n1`, the call in [15], in [9] and in assay [16] was inactive. For `COc1cccc([C@H](O)C2CCN(CCc3ccc(F)cc3)CC2)c1OC`, the AC50 in assay [3] was 0.441 µM (active). For the compound `CC1=C(/C=C/C(C)=C/C=C/C(C)=C/CO)C(C)(C)CCC1`, the compound was called inactive in [11], in assay [12] and in [5].

For the compound `O=c1[nH]c2ccc(S(=O)CCN3CCC(Cc4ccc(F)cc4)CC3)cc2o1` (stereo not drawn), the AC50 in assay [9] was 3.71 µM (active); in [2], 5.31 µM (active); in [17], 5.31 µM (active).
